High-throughput results deposited in PubChem by several laboratories.
ANO1 activ: mouse TMEM16A channel activation, primary screen. Q8BHY3. HEK293 TMEM16A/YFP-H148Q/I152L, iodide quench fluorescence; hits give low values. B-score at 10 µM. 0.3% of 340,000 active. AID 623877;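 active = fluorescence-ratio B-score plate-corrected deviation score at least 3 library SD below zero, with starting fluorescence score within 5 deviations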;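 also: channel opened by trigger with iodide after compound preincubation; score built on the fluorescence ratio of max minus min over baseline; more negative score means more quench and so TMEM16A activation or potentiation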
Target sequence (Q8BHY3 whole entry, looked up): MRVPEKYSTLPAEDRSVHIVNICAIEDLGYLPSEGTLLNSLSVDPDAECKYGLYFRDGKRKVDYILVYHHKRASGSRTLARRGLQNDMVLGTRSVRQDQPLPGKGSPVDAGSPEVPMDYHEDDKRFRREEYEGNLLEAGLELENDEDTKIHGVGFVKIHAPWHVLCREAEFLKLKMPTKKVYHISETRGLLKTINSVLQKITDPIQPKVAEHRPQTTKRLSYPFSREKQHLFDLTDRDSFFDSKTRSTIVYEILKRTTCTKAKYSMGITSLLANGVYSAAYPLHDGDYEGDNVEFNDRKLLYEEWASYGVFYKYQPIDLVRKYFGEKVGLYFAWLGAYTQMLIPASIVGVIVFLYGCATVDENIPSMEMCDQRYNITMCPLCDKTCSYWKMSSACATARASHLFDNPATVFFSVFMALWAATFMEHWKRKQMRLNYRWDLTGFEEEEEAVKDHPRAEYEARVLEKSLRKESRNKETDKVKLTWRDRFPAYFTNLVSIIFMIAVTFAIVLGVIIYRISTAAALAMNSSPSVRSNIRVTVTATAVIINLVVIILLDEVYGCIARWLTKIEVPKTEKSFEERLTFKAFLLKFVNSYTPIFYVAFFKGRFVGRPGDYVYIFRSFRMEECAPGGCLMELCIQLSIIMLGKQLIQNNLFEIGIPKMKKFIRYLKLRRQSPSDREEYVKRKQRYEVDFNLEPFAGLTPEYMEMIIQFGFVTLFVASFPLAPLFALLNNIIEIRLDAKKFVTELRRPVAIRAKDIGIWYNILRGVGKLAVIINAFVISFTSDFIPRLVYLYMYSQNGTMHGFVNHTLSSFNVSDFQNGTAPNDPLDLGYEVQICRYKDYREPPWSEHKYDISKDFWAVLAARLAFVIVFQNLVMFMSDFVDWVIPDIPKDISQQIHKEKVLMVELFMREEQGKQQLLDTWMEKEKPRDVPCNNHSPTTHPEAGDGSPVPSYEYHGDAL
ANO1 block: inhibitors of mouse TMEM16A calcium-activated chloride channel | 1.2% of 310,000 active | Q8BHY3 | normalized B-score (activity score, 25-100; higher = stronger inhibition) at 10 µM | HEK293 TMEM16A/YFP iodide influx fluorescence, ionomycin;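 active = ratio plate-corrected score three or more library SD toward inhibition, starting fluorescence score within five deviations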;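 also: score derived from kinetic fluorescence span divided by baseline fluorescence per well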
DNA FID counter: counter-screen for HCV NS3 helicase inhibitors: DNA intercalator displacement; AID 1845; DNA fluorescent intercalator displacement, fluorescence; 0.17% of 290,000 active; inhibition, % at 7.9 µM; in the data active = inhibition above about 37%;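 also: 0% = vehicle and 100% = reference compound; higher means more ethidium bromide displaced from hairpin DNA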
PREPL inh: human PREPL enzyme inhibition; AID 2751; Q4J6C6; 0.68% of 320,000 active; recombinant PREPL, fluorescence polarization activity-based probe; inhibition, % at 5.96 µM; in the data active = inhibition above about 43%;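 also: 0% = enzyme with DMSO and 100% = wells lacking enzyme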
PP5 primary: blocks human protein phosphatase 5 activity | P53041 | purified PP5c, OMFP substrate fluorescence | inhibition, % at 6.7 µM | 0.18% of 320,000 active;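 active = inhibition above the campaign's mean inhibition across all tested compounds plus 3 SD, cut at about 9.5% in these data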;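 also: 0% = DMSO only and 100% = 100 µM cantharidin control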
PP1 inh: counter-screen for PP5 inhibitors: inhibitors of human PP1-alpha. P62136. inhibition, % at 6.7 µM. 0.9% of 320,000 active. purified PP1alpha, OMFP fluorescence;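 active = inhibition above the mean inhibition of all tested compounds plus 3 SD, computed separately for each screening campaign, cut at about 15% in these data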
Starred values were filed as active, the others as inactive; i = inactive; . = no result shown. A selection: hits, their analogues and other compounds. The true share with any hit is near 2.7%.

SMILES | ANO1 activ | ANO1 block | DNA FID counter | PREPL inh | PP5 primary | PP1 inh
O=C(Nc1ccc(N2CCN(C(=O)c3cccs3)CC2)c(Cl)c1)c1ccco1 | i | i | -24.9 | 18.9 | 6.0 | -8.7
O=C(Nc1ccccc1C(=O)N/N=C/c1ccco1)c1ccccc1Cl | i | 100* | -2.4 | -5.1 | 1.9 | -1.4
CCOC(=O)c1c(-c2ccccc2)csc1NC(=O)CSc1nc(C)cc(C)n1 | i | i | -3.6 | -5.5 | 2.5 | 4.2
O=C(N/N=C/c1ccc(O)c(Br)c1)c1cc2c(ccc3ccccc32)o1 | i | i | -10.6 | . | . | .
CCC1CCCCN1C(=O)CCc1nnc(C2CCCCC2)o1 (stereo unspecified) | i | i | -20.2 | -4.3 | 1.7 | -4.8
Cc1ccc(C(=O)NNC(=S)NC(=O)COc2ccccc2)cc1 | i | 25* | -2.7 | -6.4 | 3.9 | 1.1
S=c1[nH]nc(Cc2noc3ccccc23)n1-c1ccccc1 | i | i | -4.7 | 23.4 | -0.4 | -2.3
CC1=CC(C)(C)N(C(=O)CCl)c2cc(C)ccc21 | i | i | 34.0 | 15.4 | -0.6 | -4.6
CN(Cc1c(F)cccc1Cl)C(=O)C1=CC=CN2CCS(=O)(=O)N=C12 | i | . | . | 6.1 | . | .
CCN1CCN(c2ccc(NC(=O)CCc3c(C)nc4c(-c5ccccc5)c(C)nn4c3C)cc2)CC1 | i | i | 41.0* | 13.8 | 0.6 | 0.5
Cn1ccnc1SCC(=O)Nc1ccc(Br)cc1C(F)(F)F | i | i | -6.3 | 1.6 | -0.4 | -1.9
OC(COc1ccc2ccccc2c1)Cn1ccnc1 (stereo unspecified) | i | i | 17.6 | -15.1 | 1.0 | -4.5
CCOc1cccc(CNc2ccc(O)cc2)c1OCc1ccc(Cl)cc1 | i | i | 2.5 | 24.4 | 7.8 | 5.8
COc1ccc(C2=NN(C(=O)COC(=O)c3ccc(NC(=O)CC#N)cc3)C(c3ccco3)C2)cc1 (stereo unspecified) | i | . | . | -75.3 | 2.3 | 16.0*
Cc1cc(NC(=O)CSc2nnc(-c3c[nH]c4ccccc34)n2-c2ccc(Cl)cc2)no1 | i | i | -3.8 | 2.3 | 0.6 | 15.4*
COc1cccc(-c2nc(CS(=O)(=O)CC(=O)Nc3ccc(C(C)=O)cc3)c(C)o2)c1 | i | i | -31.7 | -18.1 | 4.8 | -2.1
O=C(NCc1cc(C(F)(F)F)ccc1Cl)c1cccc2c1C(=O)c1ccc(Cl)cc1S2(=O)=O | . | . | . | -2.5 | . | .
COc1ccc(CCN(C)C(=O)COc2ccc(C(=O)c3ccccc3)cc2)cc1OC | i | i | . | -3.4 | -3.4 | 2.3
COc1ccc(-c2nnc(NC(=O)c3ccc4c(c3)OCCO4)o2)cc1 | i | i | -26.7 | 14.8 | -0.5 | 10.8
COc1cc2oc3ccccc3c2cc1N(CC(=O)N1CCCCC1)S(=O)(=O)c1ccc(C)cc1 | -29.2* | i | -26.5 | -9.5 | 4.9 | 6.4
COc1cccc(NC(=O)CN(C)C(=O)c2cc(S(=O)(=O)N3CCCCCC3)ccc2OC)c1 | i | . | . | 9.3 | 0.1 | -2.5
CCOC(=O)c1ccc(NC(=O)C2(c3ccc(OC)cc3)CCCC2)cc1 | i | i | -22.9 | -2.1 | 3.2 | 6.1
Cc1c(CCOC(=O)CC23CC4CC(CC(C4)C2)C3)sc[n+]1CC(=O)c1ccc(Br)cc1 | i | i | 0.3 | 37.2 | 4.2 | 14.8
Cc1ccc2sc(N(CCCN(C)C)C(=O)c3ccc(S(=O)(=O)N4CCc5ccccc5C4)cc3)nc2c1C | i | i | . | 9.3 | 1.1 | 15.4*
O=C(Nc1ccc(OCC(F)(F)C(F)F)c(C(F)(F)F)c1)c1ccc(Cl)cc1 | i | 100* | 8.1 | 2.5 | 6.1 | 4.7
SMILES | ANO1 activ | ANO1 block | DNA FID counter | PREPL inh | PP5 primary | PP1 inh
CCn1cc(C(=O)O)c(=O)c2cc(F)c(N/N=C/c3ccccc3)cc21 | i | i | -2.2 | 15.3 | -2.0 | 16.4*
Cc1cccc(N2CCN(Cc3cc(=O)n4ccsc4n3)CC2)c1C | -13.8* | i | -13.2 | 1.2 | 0.3 | -0.3
CC(=O)Nc1cccc(NC(=O)c2ccc3[nH]c(C)c(C)c3c2)c1 | i | i | -11.0 | 0.4 | -0.6 | -2.1
COc1ccc(C2CC(c3ccccc3)=NN2c2ccc(S(N)(=O)=O)cc2)cc1OC (stereo unspecified) | -6.08* | i | -21.8 | 29.0 | 5.0 | -0.2
O=C(c1ccco1)N1CCN(c2ccc(Cl)cc2)CC1 | i | i | -1.4 | 23.4 | 1.5 | -0.8
CCOC(=O)C1CCN(S(=O)(=O)c2ccc3c(c2)CC(C)N3C(=O)C2CCC2)CC1 (stereo unspecified) | i | 25* | -53.5 | 7.2 | -1.3 | 5.2
COc1ccc(CCC(=O)OCC(=O)c2c(N)n(CC(C)C)c(=O)n(C)c2=O)cc1 | -5.43* | i | -33.8 | 24.2 | 3.1 | -0.3
